“And” between values parts separate entries of the source, which are not always exact repeats. Equal values may be shown once. Inconclusive results are not listed. The source holds several records for some structures; these can differ, active in one and inactive in another. The source made the active and inactive calls. The call rests on the fitted dose curve; in most records, active means well fitted curve in the direction sought with a large enough effect; inconclusive means small, poorly fitted or top-dose-only effect, or another doubt; inactive means no such curve, though single readings can be large; an effect the other way counts as inactive or inconclusive.
Legend:
[1] = Viability qHTS for spleen associated tyrosine kinase inhibitor (SYKi) naive MV4-11 cells (AID 1963823); further: nearly all actives have a fitted effect of over 40% in size
Procedure, shortened: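 Luminescence from CellTiter-Glo, developed 10 min at room temperature, gave viability of MV4-11 cells never exposed to SYK inhibitor. Cells (500/well) had been incubated with compounds for 72 hr under standard culture conditions.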

[2] = Viability qHTS for spleen associated tyrosine kinase inhibitor (SYKi) drug resistant MV4-11 cells (AID 1963824); further: nearly all actives have a fitted effect of over 35% in size
Procedure, shortened: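 SYK inhibitor-resistant MV4-11 AML cells, 500 per well, added to predispensed compounds and incubated 72 hr at 37 C, 5% CO2. Viability measured by CellTiter-Glo luminescence after 10 min at room temperature.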

[3] = Quantitative highthroughput screen to assess conditional lethalithy of NOMO1 cells grown in RPMI1640 with untreated serum (RPMI+s) (AID 1963876); further: nearly all actives have a fitted effect of over 35% in size;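 on Viability: 100% = DMSO wells and 0% = empty wells without cells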
Procedure, shortened: (§1)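 Each medium arm—HPLM with 10% dialyzed FBS, or RPMI1640 with 5 mM glucose and 10% untreated or dialyzed FBS—was screened against an 11-point, 3-fold compound titration for 48 h at 37 °C, with CellTiter-Glo luminescence as endpoint.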

[4] = Quantitative highthroughput screen to assess conditional lethalithy of NOMO1 cells grown in Human Plasma-Like Medium with dialyzed fetal bovine serum (HPLM+ds) (AID 1963878); further: nearly all actives have a fitted effect of over 35% in size;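 on Viability: 100% = DMSO wells and 0% = empty wells on each plate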
Procedure, shortened: as §1

[5] = Quantitative highthroughput screen to assess conditional lethalithy of P12 Ichikawa cells grown in Human Plasma-Like Medium with dialyzed fetal bovine serum (HPLM+ds) (AID 1963879); conditions: Potency: viability; further: nearly all actives have a fitted effect of over 35% in size; on Viability: series mostly up to about 46 µM
Procedure, shortened: as §1

[6] = Quantitative highthroughput screen to assess conditional lethalithy of SEM cells grown in Human Plasma-Like Medium with dialyzed fetal bovine serum (HPLM+ds) (AID 1963882); further: nearly all actives have a fitted effect of over 35% in size; on Viability: series mostly up to about 46 µM
Procedure, shortened: as §1

[7] = Quantitative highthroughput screen to assess conditional lethalithy of SEM cells grown in RPMI1640 with unreated serum (RPMI+s) (AID 1963883); further: nearly all actives have a fitted effect of over 35% in size;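 on Viability: 100% = DMSO wells and 0% = empty wells without cells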
Procedure, shortened: as §1

[8] = Cellular viability qHTS for adrenocortical cancer (ACC) cell line SW-13 (AID 1963989); conditions: SW-13 ACC cells viability, CellTiter-Glo, 48 h; activity (max response): stronger effect = lower value; further: nearly all actives have a fitted effect of over 65% in size;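 on activity (max response): cells grown in serum-free medium with ITS supplement; on the % scale 0 is the no-effect control and ±100 the full control effect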
Procedure, shortened: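 Here, serum-free SW-13 cultures were dosed up to 46 uM. Following 48 h, ATP-dependent luminescence (CellTiter-Glo) reported viable cells, and logistic modeling produced IC50 values.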

[9] = Quantitative highthroughput screen to assess conditional lethalithy of NOMO1 cells grown in RPMI1640 with dialyzed fetal bovine serum (RPMI+ds) (AID 1963877); further: nearly all actives have a fitted effect of over 30% in size;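 on Viability: series mostly up to about 46 µM; 100% = DMSO control wells and 0% = empty wells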
Procedure, shortened: as §1

[10] = Quantitative highthroughput screen to assess conditional lethalithy of SEM cells grown in RPMI1640 with dialyzed fetal bovine serum (RPMI+ds) (AID 1963884); further: nearly all actives have a fitted effect of over 35% in size;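 on Viability: series mostly up to about 46 µM; 100% = DMSO control wells and 0% = empty wells without cells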
Procedure, shortened: as §1

[11] = Cellular viability qHTS for adrenocortical cancer (ACC) cell line NCI-H295R (AID 1963990); further: nearly all actives have a fitted effect of over 60% in size
Procedure, shortened: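 Viability of NCI-H295R after 48 h of treatment (final up to 46 uM) measured through cellular ATP luminescence.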

[12] = Quantitative highthroughput screen to assess conditional lethalithy of P12 Ichikawa cells grown in RPMI1640 with dialyzed fetal bovine serum (RPMI+ds) (AID 1963880); conditions: Potency: P12-Ichikawa viability; further: nearly all actives have a fitted effect of over 35% in size;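 on Viability: 100% = DMSO wells and 0% = empty wells on each plate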
Procedure, shortened: as §1

[13] = Quantitative highthroughput screen to assess conditional lethalithy of P12 Ichikawa cells grown in RPMI1640 with untreated serum (RPMI+s) (AID 1963881); conditions: Potency: viability; further: nearly all actives have a fitted effect of over 35% in size;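 on Viability: series mostly up to about 46 µM; 100% = DMSO wells and 0% = empty wells without cells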
Procedure, shortened: as §1
Potency means the concentration at half of the fitted maximal effect.

COc1cc2nccc(Oc3ccc(NC(=O)Nc4ccc(F)cc4F)c(F)c3)c2cc1OC
active: Potency [1] 0.0231 µM | Potency [2] 0.0517 µM | Potency [5] 23.5 µM | Potency [6] 0.0105 µM | Potency [7] 0.209 µM
inactive: Potency [3] | Potency [4] | activity (max response) [8] -11.6%

NC(=O)c1cccc2[nH]c(-c3ccc([C@H]4CCCN4)cc3F)nc12
inactive: Potency [3] | activity (max response) [8] -3%
active: Potency [1] 20.6 µM | Potency [2] 16.6 µM | Potency [9] 18.7 µM | Potency [7] 3.72 µM | Potency [10] 2.64 µM | Potency [11] 8.91 µM

COc1ccc2cc(-c3nc(-c4ccc(S(C)=O)cc4)[nH]c3-c3ccncc3)ccc2c1 (stereo not drawn)
active: Potency [1] 9.34 µM and 11.6 µM | Potency [2] 9.34 µM and 13 µM | Potency [11] 28.2 µM
inactive: Potency [3] | Potency [4] | Potency [5] | Potency [6] | Potency [7] | Potency [10]

Cc1ccc(S(=O)(=O)N[C@@H](Cc2ccccc2)C(=O)CCl)cc1
active: Potency [1] 9.34 µM | Potency [2] 8.33 µM | Potency [11] 22.4 µM
inactive: Potency [3] | Potency [9]

C#Cc1cccc(Nc2ncnc3cc(OC)c(OCCCCCCC(=O)NO)cc23)c1
active: Potency [1] 291 nM and 372 nM | Potency [2] 231 nM and 296 nM | Potency [3] 1.05 µM | Potency [4] 0.372 µM | Potency [5] 0.235 µM | Potency [12] 0.166 µM | Potency [13] 0.235 µM | Potency [6] 0.296 µM | Potency [7] 0.209 µM | Potency [10] 0.209 µM | Potency [8] 1.78 µM | Potency [11] 2 µM

CC(C)(C#N)c1cc(Cn2cncn2)cc(C(C)(C)C#N)c1
inactive: Potency [1] | Potency [2] | Potency [3] | Potency [4] | Potency [5] | Potency [12] | Potency [13] | Potency [6] | Potency [7] | Potency [10] | activity (max response) [8] 5.22% | Potency [11]

Cn1cc(C[C@@H](N)C(=O)O)c2ccccc21
inactive: viability (% of control) [1] 69.9% [at 9.25 µM] | viability, % of control [2] 75.4% [at 9.25 µM] | Potency [3] | Potency [4] | Potency [5] | Potency [12] | Potency [13] | Potency [6] | Potency [7] | Potency [10] | activity (max response) [8] -6.77%

CN(C)c1nc(N(C)C)nc(N(C)C)n1
inactive: Potency [1] | Potency [2] | Potency [3] | Potency [4] | Potency [5] | Potency [12] | Potency [13] | Potency [6] | Potency [7] | Potency [10] | activity (max response) [8] -1.75% and -4.21% | Potency [11]

NC1(Cc2ccc(Cl)cc2)CCN(c2ncnc3[nH]ccc23)CC1
active: Potency [1] 3.72 µM | Potency [2] 5.25 µM | Potency [3] 10.5 µM | Potency [9] 9.35 µM | Potency [6] 6.62 µM | Potency [7] 5.26 µM | Potency [10] 7.43 µM | Potency [11] 20 µM

COc1cc(C(=O)NC2CCN(C)CC2)ccc1Nc1ncc2c(n1)N(C1CCCC1)CCC(=O)N2C(C)C
active: Potency [1] 5.9 µM | Potency [2] 4.17 µM | Potency [3] 20.9 µM | Potency [4] 14.8 µM | Potency [5] 9.35 µM | Potency [12] 16.6 µM | Potency [13] 11.8 µM | Potency [11] 25.1 µM

COc1ccc(C(=O)CC(=O)c2ccc(C(C)(C)C)cc2)cc1
inactive and 16.6 µM (active): Potency [2]
inactive and 14.8 µM (active): Potency [1]
inactive: Potency [3] | Potency [4] | Potency [5] | Potency [12] | Potency [13] | Potency [6] | Potency [7] | Potency [10] | Potency [11]

Cc1cnc(Nc2cccc(CN3CCOCC3)c2)nc1Nc1cccc(S(=O)(=O)NC(C)(C)C)c1
active: Potency [1] 0.0934 µM | Potency [2] 0.186 µM
inactive: Potency [3] | Potency [9] | Potency [11]

CCC(C)(C)C(=O)O[C@H]1C[C@@H](C)C=C2C=C[C@H](C)[C@H](CC[C@@H]3C[C@@H](O)CC(=O)O3)[C@H]21
inactive: activity (max response) [8] -9.24% and -17.2%
inactive and 17.8 µM (active): Potency [11]
active: Potency [1] 8.41 µM and 9.34 µM | Potency [2] 2.99 µM and 3.72 µM | Potency [3] 20.9 µM | Potency [4] 18.7 µM | Potency [13] 14.8 µM

Cc1ccccc1C(=O)c1ccc(Nc2ccc(Br)cc2N)cc1Cl
active: Potency [1] 11.8 µM and 13 µM | Potency [2] 16.6 µM and 18.4 µM | Potency [9] 20.9 µM | Potency [8] 31.6 µM | Potency [11] 31.6 µM
inactive: Potency [3]

Cc1cc(Nc2ncnc3ccc(-c4ccc(CNCCS(C)(=O)=O)o4)cc23)ccc1Oc1ccn2ncnc2c1
active: Potency [1] 11.8 µM | Potency [2] 11.6 µM and 18.6 µM | Potency [3] 0.935 µM | Potency [4] 0.209 µM | Potency [5] 0.209 µM | Potency [12] 0.743 µM | Potency [13] 1.18 µM | Potency [6] 0.59 µM | Potency [7] 0.0935 µM | Potency [10] 0.332 µM
inactive: Potency [11]

Source: PubChem BioAssay (NCATS)
